G9a block – inhibitors of human histone lysine methyltransferase G9a; G9a H3K9 monomethylation, AlphaScreen, 2 h; Potency, µM (series often up to 102 µM), actives largely listed as inhibitors; 350,000 compounds, 8.8% hits; AID 504332; note: nearly all actives have a fitted effect of over 75% in size
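AlphaScreen detection with an anti-monomethyl H3K9 antibody quantified product after a 2 h room-temperature reaction containing 500 nM biotinylated H3K9 peptide, 20 µM SAM and 20 nM enzyme, which had been preincubated 15 min with compound.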
BAZ2B inh – inhibitors of human BAZ2B bromodomain; Potency, µM (doses to about 114 µM), most hits filed as inhibitors; 360,000 compounds, 4.4% hits; AlphaScreen BAZ2B-H3K14Ac peptide displacement; Q9UIF8; note: nearly all actives have a fitted effect of over 60% in size
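BAZ2B (50 nM) with biotin-H3(5-23)K14Ac peptide (50 nM) in PBS pH 7.4, 0.01% Tween-20, preformed 30 min, then compound 30 min at room temperature; top concentration 110uM. AlphaScreen streptavidin donor/nickel chelate acceptor beads (10 ug/mL final), 20 min dark, signal read.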
HP1b binding inh – inhibitors of HP1-beta chromodomain binding to methylated histone tails. P83916. AlphaScreen HP1-beta / biotin-H3K9me3 peptide binding. 390,000 compounds, 0.56% hits. Potency, µM (doses to about 114 µM), hits mostly inhibitors; note: nearly all actives have a fitted effect of over 70% in size
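HP1-beta protein (50 nM final) preincubated 30 min at room temperature with biotinylated H3(1-18)K9me3 peptide (50 nM) in PBS pH 7.4, 0.01% Tween-20, then compound added for 30 min. AlphaScreen streptavidin donor/nickel chelate acceptor beads (10 ug/mL final), 30 min dark, luminescence read.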
JMJD2A Tudor – JMJD2A Tudor domain (human) inhibition; AlphaScreen JMJD2A-Tudor / H3K4me3 peptide binding; Potency, µM (series often up to 114 µM), most hits filed as inhibitors; 390,000 compounds, 4.4% hits; AID 504339; note: nearly all actives have a fitted effect of over 50% in size
L3MBTL1 inh – blocks human L3MBTL1; Potency, µM (series often up to 57.1 µM), hits mostly inhibitors; 230,000 compounds, 0.66% hits; Q9Y468; AlphaScreen L3MBTL1–H3K9me1 peptide binding; note: nearly all actives have a fitted effect of over 60% in size
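Read-out is AlphaScreen signal from streptavidin donor and nickel chelate acceptor beads (10 ug/mL final each) bridging L3MBTL1 (50 nM) and biotinylated K9-monomethylated H3(1-15) peptide (75 nM), after 30 min compound exposure at room temperature.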
Sfp inh – Sfp phosphopantetheinyl transferase inhibition; Q9F4F7; Biochemical Sfp PPTase activity, qHTS; Potency, µM, usual class: inhibitors; AID 1490; 310,000 compounds, 3.5% hits;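 note: the enzyme is Sfp with the accession as filed and its product quenches rhodamine fluorescence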
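Reaction rates are the 30-min fluorescence difference (ex 525, em 598 nm) in wells containing 15 nM Sfp, 5 uM rhodamine-CoA and 12.5 uM BHQ-2-YbbR at pH 7.6 with 10 mM MgCl2.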
A number is an active result; ! = not confirmed by another sample; [ ] = remark or other dose. Rows were chosen to be rich in hits. Some 12% of all compounds tested hit in one or more screens of this group. Calls come from the whole dose curve; as a rule, active = well fitted curve in the direction sought with a large enough effect; inconclusive = small, poorly fitted or top-dose-only effect, or another doubt; inactive = no such curve, though single readings can be large; an effect the other way counts as inactive or inconclusive.

For O=C(COc1ccccc1)N1CCc2ccccc21 the results were G9a block inconclusive, BAZ2B inh inactive, HP1b binding inh inactive, JMJD2A Tudor inactive, L3MBTL1 inh inactive and Sfp inh inactive.
Screening COc1ccc(/C=N/n2cnc3c([nH]c4ccc(F)cc43)c2=O)cc1CN1CCCC1 returned G9a block 40µM, BAZ2B inh inactive, HP1b binding inh inconclusive, JMJD2A Tudor inactive, L3MBTL1 inh inactive and Sfp inh inactive.
For NS(=O)(=O)c1ccc(CCNC(=O)c2ccc[nH]c2=S)cc1 the results were G9a block 1.41µM, BAZ2B inh inactive, HP1b binding inh inconclusive, JMJD2A Tudor 2.24µM and Sfp inh 56.2µM.
For O=C(NCc1ccco1)c1cc(-c2cccs2)nc2ccccc12 the results were G9a block inactive, BAZ2B inh inactive, HP1b binding inh inactive, JMJD2A Tudor inactive, L3MBTL1 inh inactive and Sfp inh inactive.
For Cc1nc(C)c(C(=O)C2=C(O)C(=O)N(CCCn3ccnc3)C2c2ccc(Cl)cc2)s1 (centres undefined) the results were G9a block inactive, BAZ2B inh inactive, HP1b binding inh inactive, JMJD2A Tudor inconclusive, L3MBTL1 inh inactive and Sfp inh inactive.
For CC[C@@H](C)[C@H](NC(=O)OC(C)(C)C)c1nnc(S(=O)(=O)Cc2cc(C)ccc2C)o1 the results were G9a block 79µM, BAZ2B inh inactive, HP1b binding inh inactive, JMJD2A Tudor inactive, L3MBTL1 inh inactive and Sfp inh inconclusive.
For COC(=O)c1cc2n3ccccc3c(C)c(-c3ccccc3)c-2c1C(=O)OC the results were G9a block 44.7µM, BAZ2B inh 44.7µM, HP1b binding inh inconclusive, JMJD2A Tudor inconclusive and Sfp inh inactive.
Screening COCc1cc(=O)n2[nH]c(SC)nc2n1 returned G9a block inactive[12.7 µM], BAZ2B inh inactive, HP1b binding inh inactive, JMJD2A Tudor inactive and Sfp inh inactive.
`CNC(=O)CN1C(=O)COc2ccc(S(=O)(=O)N3CCC(C)CC3)cc21` gave G9a block inactive, BAZ2B inh inactive, HP1b binding inh inactive and JMJD2A Tudor inactive.
For O=C(NC1CCC(O)CC1)c1cc(-c2ccco2)nc2ccccc12 (centres undefined) the results were G9a block 40µM, BAZ2B inh 22µM, HP1b binding inh inactive, JMJD2A Tudor inconclusive and Sfp inh 18µM.
CCN(CC)C(=O)Cn1cc(SCC(=O)Nc2ccccc2C)c2ccccc21 was read as G9a block inactive, BAZ2B inh inactive, HP1b binding inh inactive and JMJD2A Tudor inactive.
Screening CC1CCCN(CC(O)COC(c2ccccc2)c2ccccc2)C1 (centres undefined) returned G9a block inactive, BAZ2B inh inactive, HP1b binding inh inactive, JMJD2A Tudor inactive, L3MBTL1 inh inactive and Sfp inh inactive.
Screening O=[N+]([O-])c1ccc(O)c(/C=N/Nc2ccccc2Cl)c1 returned G9a block 6.31µM, BAZ2B inh inactive, HP1b binding inh inactive, JMJD2A Tudor inactive[11.4 µM], L3MBTL1 inh inactive and Sfp inh inactive.
`Cc1cccc(NC(=O)Cn2c(O)c(N=NC(=O)c3ccncc3)c3ccccc32)c1` gave G9a block inactive, BAZ2B inh inconclusive, HP1b binding inh inactive, JMJD2A Tudor inactive, L3MBTL1 inh inactive and Sfp inh inactive.
For CCCCn1c(=N)n(CC(=O)c2ccc([N+](=O)[O-])cc2)c2ccccc21 the results were G9a block 39.8µM, BAZ2B inh inactive, L3MBTL1 inh inactive and Sfp inh 56.2µM.
COc1ccc(-n2cnnc2SCC(=O)c2ccc(S(=O)(=O)N3CCOCC3)cc2)cc1 was read as G9a block inactive, BAZ2B inh inactive, HP1b binding inh inactive, JMJD2A Tudor inactive, L3MBTL1 inh inactive and Sfp inh 56µM.
Screening CCCNC(=O)Cn1c(=O)c2cccn2c2cccnc21 returned G9a block inactive, BAZ2B inh inactive, HP1b binding inh inactive and JMJD2A Tudor inactive.
`CC/C(=N\Nc1nncc2ccccc12)c1ccc(F)cc1` gave G9a block 39.8µM, BAZ2B inh inactive, HP1b binding inh inactive, JMJD2A Tudor inactive and Sfp inh inactive.
`CC(=O)Nc1ccc2nc(CN3CCN(CC(C)C)C(CCO)C3)ccc2c1` (centres undefined) gave G9a block inactive, BAZ2B inh inactive, HP1b binding inh inactive, JMJD2A Tudor inactive, L3MBTL1 inh inactive and Sfp inh inactive.
For Cc1ccc(C(=O)NC(=S)N2CCN(C)CC2)cc1Br the results were G9a block 45µM, BAZ2B inh inactive, HP1b binding inh inactive, JMJD2A Tudor inactive and Sfp inh inactive.
For CC1=C(C)CC(C(=O)NCc2ccc3c(c2)OCO3)C(C(=O)O)C1 (centres undefined) the results were G9a block inactive, BAZ2B inh inactive, HP1b binding inh inactive, JMJD2A Tudor inactive and Sfp inh inactive.
`CC(=O)Nc1sc2c(c1C#N)CCCC2` gave G9a block inactive, BAZ2B inh inactive, HP1b binding inh inactive, JMJD2A Tudor inactive and Sfp inh inactive.
Screening NC(=O)CC(NC(=O)c1ccccc1)c1ccc(N2CCN(c3ccccn3)CC2)c([N+](=O)[O-])c1 (centres undefined) returned G9a block 79.4µM, BAZ2B inh inactive, HP1b binding inh inactive, JMJD2A Tudor inactive, L3MBTL1 inh inactive and Sfp inh inactive.
`CCc1ccc(NC(=O)c2cnn(-c3c(C)cccc3C)c2C2CCN(C(=O)OC(C)(C)C)CC2)cc1` gave G9a block inactive, BAZ2B inh inactive, HP1b binding inh inactive and JMJD2A Tudor inactive.
Screening CC(C)C(=O)NC(=S)Nc1sc2c(c1C(N)=O)CCCC2 returned G9a block 4µM, BAZ2B inh inactive, HP1b binding inh inconclusive, JMJD2A Tudor inconclusive, L3MBTL1 inh inactive and Sfp inh inconclusive.
Screening O=C(NC(=S)Nc1ccc(F)c(Cl)c1)C1CC1 returned G9a block 56µM, BAZ2B inh inactive, HP1b binding inh inactive, JMJD2A Tudor inactive and Sfp inh inactive.
Screening O=C(COc1ccccc1Cl)NCc1ccco1 returned G9a block inactive, BAZ2B inh inactive, HP1b binding inh inactive, JMJD2A Tudor inactive, L3MBTL1 inh inactive and Sfp inh inactive.
Cc1cccc(OCCSc2nc3ccccc3n2CC(=O)N2CCOCC2)c1C was read as G9a block 10µM, BAZ2B inh inconclusive, HP1b binding inh inactive and JMJD2A Tudor inactive.

Screens from PubChem.
